Screening results as filed in PubChem BioAssay.
Shown are actives, neighbours in structure and some others; about 14% of the full set was active somewhere.
CHX counter = affects cycloheximide protein synthesis inhibition readout, counter-screen | cell reporter, cycloheximide protein synthesis inhibition counterscreen | max response, % | hit rate 12% among 300,000; in the data active = max response mostly above about 13%, no sharp cut-off; inactive = mostly below about 14%; note: read at 38.3 µM for the half of the compounds with a filed dose; 0% is about no effect
LmPK inh = LmPK (Leishmania mexicana) enzyme inhibition | Potency, µM (highest dose often 57.5 µM), inactives show top-dose activity change, negative = inhibition, hits mostly inhibitors | purified LmPK, Kinase-Glo ATP luminescence, 1 h | AID 1721 | Q27686 | hit rate 0.37% among 290,000; note: potency is the fitted concentration of half-maximal effect; % is set by controls: 0 for no effect and ±100 for the full control effect
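Screened at intermediate enzyme activity to detect both inhibitors and activators: LmPK at 0.1 nM, with a 0.5 nM enzyme column as activation reference. PEP 0.5 mM, ADP 0.1 mM; ATP detected by luminescence after 1 h.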
Shiga inhibitor = Shiga toxin inhibition. Vero cells, Shiga toxin protein synthesis inhibition reporter. inhibition, % at 38.7 µM. hit rate 9.2% among 290,000; in the data active = inhibition mostly above about 28%, no sharp cut-off; inactive = mostly below about 43%; note: 0% is about no effect
NS1 function inh = blocks influenza NS1 protein function; Potency, µM (highest dose often 46.1 µM), for the others: at the top dose activity, positive = more growth; hit rate 0.4% among 270,000; calls by dose curve; note: potency is the fitted concentration of half-maximal effect; actives are rising curves; nearly all actives have a fitted effect of over 50% in size
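Growth recovery, yeast-based: influenza A NS1 expressed in S. cerevisiae causes slow growth, and suppressors are detected by OD600. The parent strain without NS1 is used as positive control.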
Giardia FBPA inh = inhibitors of Giardia lamblia fructose-1,6-bisphosphate aldolase; hit rate 0.71% among 290,000; purified Giardia FBPA; Potency, µM (series often up to 59.6 µM), for the others: at the top dose activity, negative = inhibition, usual class: inhibitors; A8B2U2; AID 2451; note: potency is the fitted concentration of half-maximal effect; % is set by controls: 0 for no effect and ±100 for the full control effect; nearly all actives have a fitted effect of over 55% in size
Target sequence (A8B2U2 whole entry, looked up): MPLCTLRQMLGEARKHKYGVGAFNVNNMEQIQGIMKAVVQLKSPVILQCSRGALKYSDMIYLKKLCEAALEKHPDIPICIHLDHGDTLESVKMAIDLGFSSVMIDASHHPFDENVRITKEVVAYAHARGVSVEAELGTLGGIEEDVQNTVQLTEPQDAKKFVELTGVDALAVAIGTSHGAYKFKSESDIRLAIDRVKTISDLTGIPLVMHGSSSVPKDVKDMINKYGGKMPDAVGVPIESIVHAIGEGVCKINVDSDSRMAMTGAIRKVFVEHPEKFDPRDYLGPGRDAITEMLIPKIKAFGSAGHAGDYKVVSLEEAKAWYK
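40 nM FBPA preincubated 10 min at RT with compound (up to 57.5 uM final), then substrate plus GAPDH/TPI/NAD/arsenate coupling and diaphorase/resazurin added. Fluorescence read after 20 min at RT, 525/598 nm.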
* hit, by the source's call; u = inconclusive; x = not tested or not shown; + = active, no number; [ ] = remark or other dose. Unless noted, calls come from the whole dose curve; as a rule, active = well fitted curve in the direction sought with a large enough effect; inconclusive = small, poorly fitted or top-dose-only effect, or another doubt; inactive = no such curve, though single readings can be large; an effect the other way counts as inactive or inconclusive.

SMILES	CHX counter	LmPK inh	Shiga inhibitor	NS1 function inh	Giardia FBPA inh
N#C/C(=C\c1cccc([N+](=O)[O-])c1)c1ccccn1	28.0*	-1.0%	54.6*	3.9%	-10.0%
Cc1cc(OCC(=O)Nc2cnn(CCCC(=O)O)c2)ccc1Cl	0.5	-1.0%	-8.5	-1.0%	-8.1%
COc1cc(Cl)ccc1OCc1cc(C(=O)NCC(C)(C)N2CCOCC2)no1	42.6*	-11.2%	49.8*	-17.3%	4.9%
O=C(NCc1cc([N+](=O)[O-])ccc1O)c1cc(-c2ccncc2)nc2ccccc12	-2.9	-0.6%	-7.1	15.1%	x
Cc1ccccc1-n1nc2c(c1NC(=O)C(C)(C)C)CS(=O)(=O)C2	0.7	-2.4%	-0.7	1.2%	7.0%
O=C1c2ccccc2C(=O)N1/N=C/c1ccc(O)c(O)c1O	24.1*	-7.4%	55.1*	6.5%	7.92µM*
Cc1cccc(-c2cc3nc(C)cc(C)n3n2)c1	48.6*	-26.9%	74.8*	-6.6%	-11.5%
COc1ccc(C2Nc3ccccc3C(=O)N2c2ccc(F)cc2)cc1CSc1ccccn1 (centres undefined)	14.9*	-1.0%	12.2	23.0%	-0.2%
COc1ccccc1C(=O)COC(=O)CN1C(=O)c2ccccc2C1=O	-2.8	-2.4%	-2.6	-24.3%	x
Cc1ccc(-n2nc3c(=O)n(CCCC(=O)NCCc4ccccc4C)nc(C)c3c2C)cc1	-1.1	0.8%	11.6	14.1%	0.4%
O=[N+]([O-])c1cc(-c2ncccn2)c([N+](=O)[O-])s1	-5.0	-14.5%	-13.2	-46.2%	15.8µM*
CC(=O)Nc1cccc(OCc2ccc(S(=O)(=O)Cc3ccccc3)cc2)c1	40.0*	-3.9%	64.4*	6.9%	3.8%
O=C(Nc1c(-c2ccccc2)nc2ccccn12)c1ccccc1	4.8	3.7%	18.7	-20.5%	11.7%
COc1ncc2ncc(=O)n(CCC#N)c2n1	x	x	x	x	0.1%
CCn1ncc(Br)c1C(=O)Nc1ccc(-c2ccno2)cc1	9.8*	-7.5%	6.9	-0.7%	x
Cc1cc2c(cc1C)NC1=C(N2)OC(c2cccc(O)c2)C1=O (centres undefined)	7.4*	-0.8%	38.3	-5.3%	-4.5%
CN(C)C(CNC(=O)c1ccc2ccccc2c1)c1ccco1 (centres undefined)	31.6*	2.6%	76.6*	x	2.4%
C1CNC(C23CC4CC(CC(C4)C2)C3)=N1	24.7	-0.4%	56.5*	x	-1.5%
Cc1cccc(C)c1Nc1oc(-c2ccccc2)nc1-c1ccccc1	x	x	x	x	1.7%
COCCCNC(=S)Nc1ccc(N2CCCCC2)cc1	12.7	0.3%	84.3*	x	-1.7%
Oc1ccc(-c2n[nH]c(=S)n2Cc2ccco2)cc1	-4.2	11.2µM*	-13.0	-3.8%	-1.7%
COc1ccc(/C(N)=N/OC(=O)Cc2ccc(OC)c(OC)c2)cc1	17.8	6.0%	25.9	-64.1%	-15.4%
CCNc1ncc2nc(CCc3ccccc3)c(=O)n(CCOC)c2n1	x	x	x	x	3.8%
CN(C)C(=O)c1c(NC(=O)c2ccco2)sc2c1CCCCC2	16.4*	0.0%	29.2	-0.9%	-1.3%
Cc1nc(N)sc1-c1csc(Nc2ccccn2)n1	33.9*	-8.6%	122.2*	-1.7%	u
SMILES	CHX counter	LmPK inh	Shiga inhibitor	NS1 function inh	Giardia FBPA inh
CC(C)Oc1ccc(C(=O)Nc2ccc([N+](=O)[O-])cc2)cc1	36.9*	-1.7%	118.6*	x	3.6%
O=C(Nc1ccc2c(c1)OCCO2)c1c[nH]c(=O)n(-c2ccc(F)c(Cl)c2)c1=O	-4.4	-0.3%	-5.1	13.0%	x
COc1ccc(NC(=O)CCN2C(=O)c3ccncc3C2=O)cc1OC	-5.0	5.6%	-1.4	1.4%	-13.3%
CCN(CC(=O)NCc1ccc(Cl)cc1)C(=O)c1ccc(S(=O)(=O)NCc2ccco2)cc1	59.0*	-6.1%	66.8*	2.1%	x
O=C(O)/C=C/C(=O)c1c(-c2ccccc2)[nH]c2ccccc12	-2.5	2.0%	-4.2	10.9%	-2.2%
Cc1cccc(C(=O)N2CCCCCC2)c1	-1.3	0.9%	-7.0	-1.6%	1.4%
Cc1cccc(C)c1NC(=O)c1cccc(COc2cc(Cl)ccc2Cl)c1	28.7*	-0.8%	62.1*	-0.8%	3.5%
CC1CCCCC1NC(=O)Cn1cccc1C(=O)c1ccccc1 (centres undefined)	15.5*	-1.8%	24.9	-7.1%	x
CC(C)c1ccc(NC2CCCN(C(=O)c3ccoc3)C2)cc1 (centres undefined)	24.4	-7.9%	32.3*	-5.9%	-5.8%
Cc1ccc(N2CN=C3SCC(=O)N3C2)cc1C	21.9*	3.7%	43.4	-0.8%	3.4%
c1ccc(-c2ccc(-c3[nH]ncc3CN3CCC(N4CCSCC4)CC3)cc2)cc1	7.3*	6.7%	48.4*	2.6%	4.5%
Cc1csc(NC(=O)Cc2ccccc2[N+](=O)[O-])n1	16.1	-2.7%	8.6	1.8%	-10.6%
CCOC(=O)N/N=C\c1ccc([N+](=O)[O-])s1	9.5	-4.3%[11.5 µM]	41.6	x	-0.3%
CC1(C)Cc2c(sc(NC(=O)C(=O)N3CCCC3)c2C(N)=O)CO1	-4.6	5.9%	10.3	6.8%	22.8%
O=C(O)c1ccccc1-c1ccccc1C(=O)Nc1ccc2c(c1)Cc1cc(F)ccc1-2	x	x	x	-2.6%	x
COc1ccc(/C=C2/SC(=O)N(CCNC(=O)C3COc4ccccc4O3)C2=O)cc1 (centres undefined)	14.6	2.1%	-2.5	5.5%	0.1%
COc1cc(NC(=O)c2cccs2)cc(OC)c1	14.9*	-8.4%	+	-45.6%	-1.7%
CN1C(=O)c2ccc(NC(=O)c3ccc(Cl)cc3Cl)cc2C1=O	22.0*	-6.5%	14.1	-17.2%	x
CCCn1c(=O)c(C)cn2nc(N)nc12	x	x	x	x	5.8%
CCC(=O)Nc1nc2ccccc2n1Cc1ccc(Cl)cc1	-1.9	3.3%	45.4	-50.4%	2.3%
CC(=O)Nc1c(-c2ccc3ccccc3c2)nc2ccccn12	20.6*	-8.3%	103.5*	0.1%	-0.1%
FC(F)Sc1ccc(Nc2ncnc3nc[nH]c23)cc1	35.7*	-2.4%	10.8*	5.6%	0.8%
O=[N+]([O-])c1cc(/C=N\Nc2ccccn2)ccc1Cl	11.1	0.2%	13.9	-12.8%	-0.7%
COc1ccc(/C=C/C(=O)Oc2cccc(/C=N/NC(=O)Cc3ccc(Br)cc3)c2)cc1	48.6*	4.9%	89.4*	1.1%	-0.8%
Oc1cc2ccccc2cc1-c1n[nH]c(=S)n1Cc1ccco1	-2.8	u	-7.0	-0.8%	-21.1%
SMILES	CHX counter	LmPK inh	Shiga inhibitor	NS1 function inh	Giardia FBPA inh
COc1cc(/C=N/N=C2/C(=O)Nc3ccccc32)ccc1O	23.2*	-19.7%	0.0	-18.7%	-1.9%
CCC1(c2ccc(F)cc2)NC(=O)N(CC(=O)Nc2ccccc2C)C1=O (centres undefined)	-2.7	-5.2%	-5.3	1.8%	x
O=C(CN1CC(=O)Oc2ccccc21)OCC(=O)c1cccc(Br)c1	17.7*	1.6%	55.1	-89.9%	u
CCn1nnc(NC(=O)c2ccc(-c3ccc(Cl)cc3)o2)n1	35.9*	2.9%	34.9*	-0.3%	2.5%
CCOC(=O)OCC1OC(C#Cc2ccc(Br)cc2)C=CC1OC(=O)OCC (centres undefined)	x	x	x	x	0.2%[12.9 µM]
O=C(N/N=C/c1ccc(N2CCOCC2)cc1)c1ccc(O)cc1	36.6*	-12.0%	72.9*	7.3%	5.6%
O=C(NC1CC1)C1=C[C@@H](c2ccc3c(c2)OCO3)C[C@@H](OCc2ccc(CO)cc2)O1	-1.4	1.9%	41.1	-3.7%	6.2%
Cc1cc(C(=O)CSc2nc3ccccc3o2)c(C)n1CC1CCCO1 (centres undefined)	66.7*	2.1%	78.0*	-7.3%	0.5%
O=C(/C=C/c1ccccc1)c1ccc2c3c(cccc13)CC2	29.8*	0.7%	73.6*	2.6%	-2.7%
O=C(NN=C(Cc1ccccc1)Cc1ccccc1)c1ccncc1	8.0*	0.2%	20.9	-1.8%	-13.2%
Cn1ccc(C(=O)OCC(=O)c2ccccc2)n1	16.9*	-13.0%	59.5	1.3%	4.4%
